Calls of active or inactive are those of the source.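 How the source made its calls, unless noted: active means fluorescence slope after compound addition differing from the mean of all screened samples at 99.7% confidence, in either direction; inactive means the rest.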
Columns and labels:
[1] = inhibitors of TNFa-induced NFkB p65 translocation, primary screen, imaging, HUVEC, MLSMR starter and 10KST1 sets (AID 438;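 active means inhibition above 20% together with a positive visual image hit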;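 further: compound added about 3h40 before a 20 min TNFalpha stimulation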;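 on inhibition: signal is the nuclear over cytoplasmic p65 intensity ratio per well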); conditions: HUVEC TNFa-induced p65 nuclear translocation; cell count: measured here: nuclei count (cytotoxicity indicator), at 2.08 µM; inhibition: at 2 µM, stronger effect = higher value, 0% TNFa-plus-vehicle, 100% no-TNFa wells
[2] = reduction of polyQ htt aggregates in cells – imaging, exon1htt(103Q)mCFP cells, high-content imaging, primary screen (AID 483;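 active means visual image review flags a hit and inhibition of aggregation exceeds 20%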;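 further: compound exposure lasted 3 days before fixation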;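 on nuclei count: percent of the per-plate median nuclei count of sample wells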); conditions: exon1htt(103Q)mCFP cell line, aggregate imaging, at 2 µM; inhibition of aggregation: stronger effect = higher value; nuclei count: measured here: cell count, toxicity
[3] = endothelial E-selectin expression blockers – imaging, HUVEC, immunofluorescence, MLSMR starter and 10KST1 sets, primary screen (AID 487;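 active means visually confirmed hit in the image check and inhibition above 20%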;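 on inhibition: signal is fraction of cell area covered by stained E-selectin grains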;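 on nuclei count: 100% = median nuclei count of all wells on the same plate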); conditions: HUVEC TNFalpha-induced E-selectin immunofluorescence imaging, at 2 µM; inhibition: stronger effect = higher value; nuclei count: measured here: cell number, toxicity
[4] = target: Voltage-gated potassium channel subunit beta-2 (Rattus norvegicus) (UniProt P62483); experiment: inhibitors of rat Kvbeta2 reductase activity – biochemical, NADPH fluorescence, primary screen (AID 622;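 active means fluorescence slope higher than the sample average by over 3 SD, cut at about -0.22 in these data, passing the limit was not always enough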;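 further: slope of raw intensity against log time taken from 70 to 1610 s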); conditions: recombinant KvBeta, 4-cyanobenzaldehyde reduction, at 10 µM, stronger effect = higher value
[5] = target: Voltage-gated potassium channel subunit beta-2 (Rattus norvegicus) (UniProt P62483); experiment: enhancers of rat Kvbeta2 NADPH turnover – biochemical, NADPH fluorescence, primary screen (AID 623;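 active means NADPH fluorescence slope more negative than the mean of all samples by about 3 SD, 99.7% confidence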;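 further: fluorescence intensity change per second fitted from 20 to 320 s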); conditions: Recombinant KvBeta, NADPH fluorescence decrease slope, 10 min; at 10 µM; stronger effect = lower value
[6] = target: Alpha-2C adrenergic receptor (Homo sapiens) (UniProt P18825); experiment: compounds altering alpha2C-coupled GIRK flux – cell-based, HEK293 alpha2C/GIRK1/2, thallium flux, primary screen (AID 624); conditions: thallium flux BTC fluorescence, at 10 µM, actives lie on both sides;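 further: slope of fluorescence ratio to pre-addition baseline per second over 15 to 24 s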
[7] = blockers of RIG-like receptor reporter activation – cell-based, Sendai virus stimulus, luciferase, 10K MLSCN set, TLR/RLR signaling modifier project, primary screen (AID 602276;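 active means inhibition at or above 50% at 10 µM; inactive means inhibition below 50%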;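 further: firefly luciferase from ISG56 promoter only with Renilla not read in this screen; 0% = Sendai virus plus DMSO and 100% = medium plus DMSO without virus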); conditions: HEK293 RL24 IRF3 luciferase reporter, at 10 µM, stronger effect = higher value
[8] = TLR3 IRF3 reporter activation blockers – cell-based, poly I:C stimulus, luciferase, 10K MLSCN set, primary screen (AID 602277;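 active means inhibition of the reporter signal at or above 50%; inactive means inhibition below 50%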); conditions: HEK293-TLR3 RL24 IRF3 luciferase reporter, at 10 µM, stronger effect = higher value

Alpha-2C adrenergic receptor (Homo sapiens), sequence (P18825 whole entry, looked up): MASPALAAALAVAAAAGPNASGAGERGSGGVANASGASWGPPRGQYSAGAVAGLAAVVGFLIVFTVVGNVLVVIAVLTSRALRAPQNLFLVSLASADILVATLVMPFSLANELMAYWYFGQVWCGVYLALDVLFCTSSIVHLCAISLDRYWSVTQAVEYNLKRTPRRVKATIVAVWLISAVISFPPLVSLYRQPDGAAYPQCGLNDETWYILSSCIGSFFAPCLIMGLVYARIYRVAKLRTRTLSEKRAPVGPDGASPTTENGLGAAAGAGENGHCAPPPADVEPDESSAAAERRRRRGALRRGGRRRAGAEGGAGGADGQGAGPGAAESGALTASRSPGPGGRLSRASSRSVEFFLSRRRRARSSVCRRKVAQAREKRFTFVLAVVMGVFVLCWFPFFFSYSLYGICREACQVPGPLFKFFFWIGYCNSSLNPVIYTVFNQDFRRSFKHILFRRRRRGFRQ
Voltage-gated potassium channel subunit beta-2 (Rattus norvegicus), sequence (P62483 whole entry, looked up): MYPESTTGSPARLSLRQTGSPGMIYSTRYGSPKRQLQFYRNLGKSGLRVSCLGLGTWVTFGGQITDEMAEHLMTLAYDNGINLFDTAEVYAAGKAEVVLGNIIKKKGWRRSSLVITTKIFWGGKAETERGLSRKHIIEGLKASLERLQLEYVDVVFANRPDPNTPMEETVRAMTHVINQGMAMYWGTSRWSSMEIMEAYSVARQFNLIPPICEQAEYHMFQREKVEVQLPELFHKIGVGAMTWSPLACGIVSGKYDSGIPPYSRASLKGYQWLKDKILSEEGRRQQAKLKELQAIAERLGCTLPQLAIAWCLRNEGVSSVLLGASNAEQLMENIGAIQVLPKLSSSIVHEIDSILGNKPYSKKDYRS

Compound | cell count [1] | inhibition [1] | inhibition of aggregation [2] | nuclei count [2] [%] | inhibition [3] | nuclei count [3] [%] | fluorescence slope [4] | NADPH fluorescence slope [5] | slope [6] | inhibition [7] | inhibition [8]
CN(C)S(=O)(=O)NC(c1ccccc1)c1ccccc1 | 671 | 5.8% (inactive) | 3.3% (inactive) | 102 | 14.6% (inactive) | 99.9 | -0.413 (inactive) | -3.1e-05 (inactive) | 0.00605 (inactive) | 20.5% (inactive) | 21.8% (inactive)
Cc1cc(CN2CCN(CCC#N)CC2)c(O)c(C2(C)CCCCC2)c1 | 527 | -12.3% (inactive) | 5.3% (inactive) | 98.4 | -197% (inactive) | 90.4 | -0.541 (inactive) | 4e-05 (inactive) | 0.00432 (inactive) | -14.9% (inactive) | 4.95% (inactive)
CCOC(=O)c1sc(NC(=O)CSc2nnc(-c3ccc(OC)cc3)n2CCOC)nc1C | 633 | 12.1% (inactive) | 12.9% (inactive) | 88.1 | -89.1% (inactive) | 140 | -0.481 (inactive) | 1.3e-05 (inactive) | 0.00672 (inactive) | 13.8% (inactive) | 24.5% (inactive)
Cc1ccc(NC2=NCC(=O)N2c2ccc3c(c2)OCCO3)c(C)c1 | 463 | -14.4% (inactive) | -2.6% (inactive) | 116 | -20.7% (inactive) | 97.3 | -0.498 (inactive) | -3.6e-05 (inactive) | 0.00458 (inactive) | 5.69% (inactive) | 7.01% (inactive)
CC(C)N(C(=O)CSc1nnc(-c2cc3ccccc3cc2O)n1Cc1ccco1)C(C)C | 836 | 6.2% (inactive) | -6.1% (inactive) | 107 | 4.9% (inactive) | 102 | -0.47 (inactive) | -2.4e-05 (inactive) | 0.00627 (inactive) | -4.55% (inactive) | 7.55% (inactive)
COc1ccc(-n2c(SCc3ccc(C#N)cc3)nnc2-c2ccccn2)cc1 | 692 | -5.8% (inactive) | -4.4% (inactive) | 105 | -18.8% (inactive) | 118 | -0.599 (inactive) | -3.8e-05 (inactive) | 0.00521 (inactive) | -1.12% (inactive) | 11.2% (inactive)
Cn1nnnc1SCC(=O)Nc1ccccc1-c1ccccc1 | 484 | -8.7% (inactive) | 14.7% (inactive) | 87.9 | -80.2% (inactive) | 114 | -0.302 (inactive) | -1.3e-05 (inactive) | 0.00645 (inactive) | 6.85% (inactive) | -4.74% (inactive)
CC1(CC(=O)O)C(=O)N=C2C=CC=CN21 (stereo not drawn) | 489 | -10.7% (inactive) | 17.4% (inactive) | 77.5 | 12.8% (inactive) | 97.8 | -0.318 (inactive) | 2.3e-05 (inactive) | 0.0089 (inactive) | 19.8% (inactive) | 22.1% (inactive)
CCC(C)(C)NC(=O)CN(Cc1ccc2c(c1)OCO2)C(=O)CCC(=O)Nc1ccccn1 | 517 | -20.9% (inactive) | -0.5% (inactive) | 92.4 | -59.2% (inactive) | 114 | -0.403 (inactive) | -6.3e-05 (inactive) | 0.00669 (inactive) | 12.5% (inactive) | 21.6% (inactive)
CC(=O)c1cccc(-n2nnnc2SCC(=O)N2CCCC2)c1 | 720 | -3.5% (inactive) | -2.4% (inactive) | 119 | -56% (inactive) | 106 | -0.401 (inactive) | -4.2e-05 (inactive) | 0.00357 (inactive) | 4.48% (inactive) | 14.5% (inactive)
CC(=O)Nc1ccc(OCC(O)CN2CCN(c3cccc(Cl)c3)CC2)cc1 (stereo not drawn) | 469 | 7% (inactive) | -19.8% (inactive) | 115 | -27.1% (inactive) | 115 | -0.481 (inactive) | -4.2e-05 (inactive) | 0.00626 (inactive) | 3.23% (inactive) | 21.4% (inactive)
CC(C)CNS(=O)(=O)c1ccc(OCC(=O)Nc2ccc3c(c2)OCO3)c(Cl)c1 | 463 | -12.1% (inactive) | -1.9% (inactive) | 81.6 | -0.6% (inactive) | 85.5 | -0.377 (inactive) | -2e-05 (inactive) | 0.00353 (inactive) | 6.42% (inactive) | 19.3% (inactive)
CCCOc1ccc2ccccc2c1/C=N/n1cnnc1 | 209 | 4.6% (inactive) | -0.3% (inactive) | 89.4 | -4.9% (inactive) | 89.2 | -0.31 (inactive) | -1.6e-05 (inactive) | 0.008 (inactive) | 7.93% (inactive) | 3.78% (inactive)
COc1ccccc1N1CCN(C(=O)C(Cc2ccccc2)NC(=O)C2CCCCC2)CC1 (stereo not drawn) | 370 | -0.9% (inactive) | 11.3% (inactive) | 65.4 | -114% (inactive) | 96.1 | -0.428 (inactive) | -0.000112 (inactive) | 0.00516 (inactive) | 0.074% (inactive) | 17.7% (inactive)
C=C(Cl)COC(=O)[C@H]1C2C=CC(C2)C1C(=O)O (stereo partly drawn) | 347 | -5% (inactive) | -18.6% (inactive) | 96.9 | -29.7% (inactive) | 124 | -0.435 (inactive) | 5.3e-05 (inactive) | 0.00591 (inactive) | -6.49% (inactive) | 2.25% (inactive)
COc1cc(C(=O)OCC(=O)N(C)Cc2ccccc2)cc(OC)c1OC | 405 | 5.1% (inactive) | -1.2% (inactive) | 110 | -264% (inactive) | 119 | -0.535 (inactive) | -0.00012 (inactive) | 0.00533 (inactive) | 15.1% (inactive) | 20.6% (inactive)
Cc1cc(Nc2ccccc2)n(-c2ccccc2)n1 | 329 | -3.3% (inactive) | 27.4% (inactive) | 114 | -44.7% (inactive) | 128 | -0.499 (inactive) | -2.4e-05 (inactive) | 0.00371 (inactive) | -15% (inactive) | -36.8% (inactive)
CC(C)CNC(=O)C1CC(=O)OC12CCCCC2 (stereo not drawn) | 661 | -32.6% (inactive) | 4.3% (inactive) | 96.4 | -18.4% (inactive) | 107 | -0.594 (inactive) | -6.1e-05 (inactive) | 0.00558 (inactive) | 12.4% (inactive) | 19.6% (inactive)
Cc1cccc(-n2c(=O)cc(N3CCN(c4ccc(F)cc4)CC3)[nH]c2=O)c1 | 605 | 0% (inactive) | 15.8% (inactive) | 50.1 | 15.8% (inactive) | 83.6 | -0.448 (inactive) | -2.5e-05 (inactive) | 0.00544 (inactive) | -5.09% (inactive) | -5.41% (inactive)
O=C(CSc1n[nH]c(-c2ccco2)n1)Nc1sc2c(c1C(=O)Nc1ccccc1)CCCC2 | 298 | -4.3% (inactive) | 3.5% (inactive) | 88.7 | -73.5% (inactive) | 91 | -0.447 (inactive) | -3.7e-05 (inactive) | 0.00332 (inactive) | 4.06% (inactive) | 21.7% (inactive)
Cc1cccc(CCNC(=O)C2CCCN(S(=O)(=O)c3cnc[nH]3)C2)c1 (stereo not drawn) | 518 | 16.1% (inactive) | 21.6% (inactive) | 89.8 | -107% (inactive) | 107 | -0.523 (inactive) | 6.1e-06 (inactive) | 0.0065 (inactive) | 30.1% (inactive) | 8.46% (inactive)
Cc1c(C(=O)NCc2ccccn2)sc2nc(-c3ccc(F)cc3)cn12 | 482 | -5.5% (inactive) | -10% (inactive) | 61.1 | 10.9% (inactive) | 104 | -0.502 (inactive) | 1.3e-05 (inactive) | 0.00621 (inactive) | 17.6% (inactive) | -13.7% (inactive)
O=C(Nc1ccccc1)N(O)c1ccc(Cl)cc1 | 284 | -11.4% (inactive) | 38.9% (active) | 90.3 | 44.1% (inactive) | 85.6 | -0.378 (inactive) | -7.1e-05 (inactive) | 0.00373 (inactive) | -39.6% (inactive) | -78.3% (inactive)
OC(COc1ccc2ccccc2c1)CN1CCOCC1 (stereo not drawn) | 780 | 4.7% (inactive) | 3.4% (inactive) | 83 | -44.7% (inactive) | 95.6 | -0.441 (inactive) | -8.9e-05 (inactive) | 0.00562 (inactive) | 3.23% (inactive) | 11.9% (inactive)
CC1=C(C(=O)OC2CCCCCC2)C(c2ccc(C)o2)C2=C(CCCC2=O)N1 (stereo not drawn) | 420 | 3.9% (inactive) | -10% (inactive) | 102 | -22.9% (inactive) | 108 | -0.572 (inactive) | -2e-05 (inactive) | 0.00508 (inactive) | -8.61% (inactive) | -19.9% (inactive)
CCC1CCCN1Cn1cnc2c([nH]c3ccc(OC)cc32)c1=O (stereo not drawn) | 602 | -7.6% (inactive) | 3.4% (inactive) | 108 | -53.1% (inactive) | 86.2 | -0.396 (inactive) | -1.1e-05 (inactive) | 0.0053 (inactive) | 11.1% (inactive) | 26.1% (inactive)
Cc1ccc(NC(=O)CCC(=O)O)cc1F | 381 | 9.4% (inactive) | -13.4% (inactive) | 97.1 | -10.9% (inactive) | 115 | -0.508 (inactive) | -7.1e-05 (inactive) | 0.00611 (inactive) | 16.4% (inactive) | 24.4% (inactive)
COC(=O)c1ccccc1NC(=O)C1CC=CCC1C(=O)O (stereo not drawn) | 373 | 4.2% (inactive) | -0.6% (inactive) | 96.6 | 0.7% (inactive) | 98.1 | -0.479 (inactive) | -3.3e-05 (inactive) | 0.00613 (inactive) | 16.2% (inactive) | 22.4% (inactive)

— PubChem BioAssay
